# Data: PubChem BioAssay (NCATS)
# Results filed as inconclusive are left out. Entries that show only a call come without a potency. Calls of active or inactive are those of the source. Unless noted, calls follow the shape of the dose curve; as a rule, active = well fitted curve in the direction sought with a large enough effect; inconclusive = small, poorly fitted or top-dose-only effect, or another doubt; inactive = no such curve, though single readings can be large; an effect the other way counts as inactive or inconclusive.
# Assays:
# [1] = qHTS Assay for Identification of Small Molecule Antagonists for NFkB Signaling Pathway (AID 895; active = well fitted inhibition curve with a large enough effect in the signal ratio, with a control signal flat, not every such curve was filed as active; the % refers to the signal ratio)
# Method in brief: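 Beta-lactamase reporter read-out (460 and 530 nm emission ratio, 405 nm excitation, 2 hrs substrate loading RT) after 5 hr stimulation with 10 pM TNF alpha in compound-treated NFkB-bla ME-180 cells in low-serum medium.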
# [2] = qHTS Assay for Identification of Small Molecule Agonists for Thrombopoietin (TPO) Signaling Pathway (AID 917); also: potency is read from the fitted curve at half-maximal effect
# Method in brief: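 IL-3-dependent murine pro-B Ba/F3 cells, stably transfected with human TPO receptor and GpIIb-promoter luciferase, are incubated 24 hrs at 37 C with test compound and 26 pM TPO; luciferase signal is read after 10 min at room temperature.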
# [3] = molecular target: Muscarinic acetylcholine receptor M1 (Rattus norvegicus) (UniProt P08482); assay: qHTS Assay for Antagonists of Acetylcholine Muscarinic M1 Receptor: Measurement of IP-One Response (AID 944); also: nearly all actives have a fitted effect of over 75% in size; also: potency is read from the fitted curve at half-maximal effect
# Method in brief: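 M1-CHO (rat), 2000 cells/well, overnight recovery; cpd 10 min; carbachol EC80 (200 nM), 30 min, HEPES buffer + 50 mM LiCl pH 7.4; IP-One HTRF, Ex 337, Em 620/665 nm.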
# [4] = molecular target: Alpha-galactosidase A (Homo sapiens) (UniProt P06280); assay: Counterscreen for Glucocerebrosidase Inhibitors: qHTS Assay for Human alpha-Galactosidase at pH 4.5 (AID 992)
# Method in brief: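 Quantitative HTS: compounds tested from 0.7 nM up to 77 uM against 2 nM enzyme with 80 uM 4-MU alpha-D-galactopyranoside. The 20 min room-temperature reaction is stopped with 1M NaOH/1M glycine, pH 10.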
# [5] = qHTS profiling of the MIPE4 collection as inhibitors of Plasmodium falciparum (HB3) proliferation (AID 743347; call rule not given here); details: P. falciparum HB3 in erythrocytes, SYBR Green DNA, 72 h; at 28.5 µM (top of the series)
# Method in brief: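 Erythrocytes infected with P. falciparum (0.3% parasitemia, 2.5% hematocrit) incubated with compounds 72 h at 37 C, 5% CO2. Lysis with saponin/Triton buffer containing SYBR Green I, overnight at room temperature in the dark; DNA fluorescence (485/535 nm) normalised to 0.29 uM artemisinin and DMSO.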
# [6] = molecular target: Glutathione peroxidase 1 (Homo sapiens) (UniProt P07203); assay: Primary qHTS Assay for Inhibitors of Recombinant Selenoprotein Glutathione Peroxidase 1 (GPX1) (AID 1845191); also: nearly all actives have a fitted effect of over 65% in size
# Method in brief: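 10 nM GPX1 + cpd, 30 min RT; start w/ 1 mM GSH, 0.5 mM cumene hydroperoxide, 0.5 mM NADPH, 100 nM GR, 0.01% BSA; buffer 50 mM Tris-HCl pH 7.5, 2 mM EDTA, 150 mM NaCl; Fl 340/450, 0 & 15 min.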
# [7] = molecular target: Pyruvate kinase (Leishmania mexicana) (UniProt Q27686); assay: qHTS Validation Assay for Inhibitors of Leishmania Mexicana Pyruvate Kinase (AID 945)
# Method in brief: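 Purified LmPYK (E451W mutant, 0.2 nM) was incubated 1 h at room temperature with 0.5 mM PEP and 0.1 mM ADP in 50 mM imidazole pH 7.2, 50 mM KCl, 7 mM MgCl2; ATP formed was read by PKLight luminescence, normalized to DMSO wells.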
# [8] = molecular target: Cytochrome P450 2D6 (Homo sapiens) (UniProt P10635); assay: qHTS Assay for Inhibitors and Substrates of Cytochrome P450 2D6 (AID 891); also: nearly all actives have a fitted effect of over 60% in size; also: potency is read from the fitted curve at half-maximal effect
# Method in brief: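 Human CYP2D6 (5 nM) with 30 uM Luciferin-ME EGE (at Km) in 100 mM KPO4, compound preincubated 10 min, then NADPH regeneration system for 60 min at room temperature. Luciferin read by luminescence; normalized to 1.43 uM quinidine.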
# [9] = Confirmation and Secondary Assay for Modulators of Hemoglobin Beta Chain Splicing at IVS2 654 locus (AID 910);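 also: HeLa cells stably carrying EGFP split by mutant beta-globin IVS2-654 intron; per-well total GFP intensity by laser scanning cytometry after 2-day treatment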
# Method in brief: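 Readout: per-well total peak green fluorescence (488 nm ex, 500–520 nm em) from objects 5–250 µm, reflecting correct splicing of an EGFP-654 reporter. Compounds were applied for 2 days at 37 °C to overnight-plated HeLa EGFP-654 cells; controls were DMSO and 500 nM IVS2-654 PNA.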
# [10] = Confirmation and Secondary Assay for Modulators of Hemoglobin Beta Chain Splicing at IVS2 705 locus (AID 930);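 also: HeLa cells stably expressing the EGFP-705 splicing reporter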
# Method in brief: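 Restored EGFP fluorescence after 2-day compound exposure reports splicing correction in IVS2-705 EGFP reporter HeLa cells; positive control was 500 nM splice-blocking PNA oligo. Signal measured as well total peak GFP intensity (488 nm excitation).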
# [11] = qHTS Assay for Identification of Small Molecule Antagonists for Thrombopoietin (TPO) Signaling Pathway (AID 918); details: TPO-dependent cell signaling reporter, antagonist mode
# Method in brief: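 Ba/F3 (murine, hTPO-R, GPIIb-luc reporter); overnight IL-3 withdrawal; cpd + TPO 26 pM final (EC50); 24 h 37 C/5% CO2; Steadylite luminescence after 10 min RT.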
# [12] = molecular target: Tyrosine-protein kinase Yes (Homo sapiens) (UniProt P07947); assay: qHTS for small molecule inhibitors of Yes1 kinase: Primary Screen (AID 686947)
# Method in brief: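 Yes1 (4 nM) preincubated 20 min with compound, then 60 min room-temperature reaction with 0.1 mM ATP and 0.3 mg/mL poly(E4Y) in pH 7.5 Tris, 10 mM MgCl2. ADP measured by ADP-Glo luminescence, normalised to enzyme/no-enzyme controls.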
# [13] = qHTS for small molecule inhibitors of Yes1 kinase: Counter Assay (AID 686950)
# Method in brief: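 Luminescence read-out from ADP-Glo quantifies a fixed ADP amount (0.02 mM ADP with 0.08 mM ATP) after 60 min at room temperature; signal is normalized between DMSO wells with ATP/ADP and with 0.1 mM ATP alone.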
# [14] = molecular target: Rap guanine nucleotide exchange factor 3 (Homo sapiens) (UniProt O95398); assay: Confirmatory qHTS for agonist of cAMP-regulated guanine nucleotide exchange factor 3 (EPAC1) (AID 1645881);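 also: EPAC1 catalysed release of BODIPY-GDP from Rap1B seen as fluorescence loss; nearly all actives have a fitted effect of over 75% in size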
# [15] = molecular target: Rap guanine nucleotide exchange factor 4 (Homo sapiens) (UniProt Q8WZA2); assay: Confirmatory qHTS for agonist of cAMP-regulated guanine nucleotide exchange factor 4 (EPAC2) (AID 1645884);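 also: nucleotide exchange releases bodipy-GDP from Rap1 and this lowers its fluorescence; nearly all actives have a fitted effect of over 65% in size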
# Chain of Rap guanine nucleotide exchange factor 4 (Homo sapiens) (Q8WZA2 whole entry, looked up): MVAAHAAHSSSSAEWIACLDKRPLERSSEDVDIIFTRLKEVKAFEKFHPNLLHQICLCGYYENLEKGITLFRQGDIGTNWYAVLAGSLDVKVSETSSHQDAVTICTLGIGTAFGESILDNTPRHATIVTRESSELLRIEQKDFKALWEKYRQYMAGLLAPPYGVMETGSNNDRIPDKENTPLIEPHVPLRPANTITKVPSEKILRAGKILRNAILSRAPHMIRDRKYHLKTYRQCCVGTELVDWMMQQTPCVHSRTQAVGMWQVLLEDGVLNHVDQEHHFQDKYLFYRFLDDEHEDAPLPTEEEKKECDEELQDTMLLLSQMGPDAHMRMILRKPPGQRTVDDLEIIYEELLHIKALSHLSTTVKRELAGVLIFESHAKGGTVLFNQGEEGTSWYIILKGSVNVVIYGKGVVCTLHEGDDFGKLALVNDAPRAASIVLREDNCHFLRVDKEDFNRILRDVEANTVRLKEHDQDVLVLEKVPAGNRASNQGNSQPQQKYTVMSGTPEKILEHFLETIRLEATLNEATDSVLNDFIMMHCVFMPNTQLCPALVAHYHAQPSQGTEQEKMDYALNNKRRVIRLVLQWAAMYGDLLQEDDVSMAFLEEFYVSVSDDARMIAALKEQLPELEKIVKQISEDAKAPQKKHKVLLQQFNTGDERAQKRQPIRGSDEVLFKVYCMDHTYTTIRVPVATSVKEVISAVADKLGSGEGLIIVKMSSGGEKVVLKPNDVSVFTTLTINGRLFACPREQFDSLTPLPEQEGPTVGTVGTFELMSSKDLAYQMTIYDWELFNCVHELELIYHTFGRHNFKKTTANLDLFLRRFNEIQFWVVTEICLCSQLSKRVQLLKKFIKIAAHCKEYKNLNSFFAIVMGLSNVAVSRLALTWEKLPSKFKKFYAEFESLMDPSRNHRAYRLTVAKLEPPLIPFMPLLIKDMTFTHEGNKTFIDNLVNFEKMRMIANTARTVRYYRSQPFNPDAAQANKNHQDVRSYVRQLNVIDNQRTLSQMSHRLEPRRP
# Chain of Alpha-galactosidase A (Homo sapiens) (P06280 whole entry, looked up): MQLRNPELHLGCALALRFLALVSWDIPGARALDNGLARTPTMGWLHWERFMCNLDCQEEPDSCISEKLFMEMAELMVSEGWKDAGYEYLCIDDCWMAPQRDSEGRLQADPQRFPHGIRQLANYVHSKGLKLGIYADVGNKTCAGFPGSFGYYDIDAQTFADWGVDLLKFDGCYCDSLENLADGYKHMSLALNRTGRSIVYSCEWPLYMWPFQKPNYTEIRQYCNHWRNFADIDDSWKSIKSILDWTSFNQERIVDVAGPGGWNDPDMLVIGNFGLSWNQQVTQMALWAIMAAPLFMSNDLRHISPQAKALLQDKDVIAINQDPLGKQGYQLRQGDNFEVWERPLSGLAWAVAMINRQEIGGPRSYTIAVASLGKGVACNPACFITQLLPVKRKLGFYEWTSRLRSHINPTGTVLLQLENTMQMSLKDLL
# Chain of Pyruvate kinase (Leishmania mexicana) (Q27686 2-499 E452W): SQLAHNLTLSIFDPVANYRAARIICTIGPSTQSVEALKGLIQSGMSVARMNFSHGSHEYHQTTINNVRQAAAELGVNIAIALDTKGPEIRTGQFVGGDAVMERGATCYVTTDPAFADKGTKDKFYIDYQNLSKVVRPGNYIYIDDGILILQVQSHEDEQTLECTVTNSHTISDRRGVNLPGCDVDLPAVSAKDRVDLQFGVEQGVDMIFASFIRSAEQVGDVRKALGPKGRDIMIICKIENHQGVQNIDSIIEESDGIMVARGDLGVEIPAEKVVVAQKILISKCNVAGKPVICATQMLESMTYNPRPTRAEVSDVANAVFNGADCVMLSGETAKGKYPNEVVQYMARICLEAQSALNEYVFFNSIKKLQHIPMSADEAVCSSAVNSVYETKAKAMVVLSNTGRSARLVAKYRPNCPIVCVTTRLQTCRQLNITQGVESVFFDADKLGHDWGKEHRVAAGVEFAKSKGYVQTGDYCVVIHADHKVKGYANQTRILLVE
# Chain of Cytochrome P450 2D6 (Homo sapiens) (P10635 whole entry, looked up): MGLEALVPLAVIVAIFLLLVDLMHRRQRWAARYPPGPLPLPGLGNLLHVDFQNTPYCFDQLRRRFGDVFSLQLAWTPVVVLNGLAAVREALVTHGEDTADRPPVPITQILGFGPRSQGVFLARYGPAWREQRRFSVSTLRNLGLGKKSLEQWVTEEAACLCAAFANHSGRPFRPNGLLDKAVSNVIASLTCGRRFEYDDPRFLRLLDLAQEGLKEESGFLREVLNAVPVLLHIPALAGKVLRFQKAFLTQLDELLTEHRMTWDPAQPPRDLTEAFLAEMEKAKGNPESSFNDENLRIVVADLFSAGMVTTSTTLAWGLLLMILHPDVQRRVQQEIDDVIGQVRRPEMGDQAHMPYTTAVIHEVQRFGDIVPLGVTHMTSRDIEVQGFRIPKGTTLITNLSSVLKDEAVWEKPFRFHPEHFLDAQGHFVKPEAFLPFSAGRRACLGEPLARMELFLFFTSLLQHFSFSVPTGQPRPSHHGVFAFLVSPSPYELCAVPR
# Chain of Muscarinic acetylcholine receptor M1 (Rattus norvegicus) (P08482 whole entry, looked up): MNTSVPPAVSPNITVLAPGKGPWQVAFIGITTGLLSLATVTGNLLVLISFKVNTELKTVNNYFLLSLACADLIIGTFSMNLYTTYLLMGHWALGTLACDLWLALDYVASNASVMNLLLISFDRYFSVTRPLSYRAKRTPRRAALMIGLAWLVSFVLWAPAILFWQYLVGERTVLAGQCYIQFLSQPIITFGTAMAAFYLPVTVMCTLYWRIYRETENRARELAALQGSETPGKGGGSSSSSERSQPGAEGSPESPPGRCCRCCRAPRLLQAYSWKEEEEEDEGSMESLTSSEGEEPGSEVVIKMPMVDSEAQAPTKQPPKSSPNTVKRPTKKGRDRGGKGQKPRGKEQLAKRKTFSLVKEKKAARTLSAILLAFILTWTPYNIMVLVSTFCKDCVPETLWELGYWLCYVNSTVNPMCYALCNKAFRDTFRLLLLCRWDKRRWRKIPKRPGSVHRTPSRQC
# Chain of Glutathione peroxidase 1 (Homo sapiens) (P07203 whole entry, looked up): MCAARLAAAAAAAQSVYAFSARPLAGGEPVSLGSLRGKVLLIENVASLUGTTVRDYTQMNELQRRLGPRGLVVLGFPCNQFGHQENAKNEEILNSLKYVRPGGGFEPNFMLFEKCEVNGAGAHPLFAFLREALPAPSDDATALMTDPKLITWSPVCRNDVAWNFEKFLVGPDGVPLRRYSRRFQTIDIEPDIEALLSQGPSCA
# Chain of Rap guanine nucleotide exchange factor 3 (Homo sapiens) (O95398 whole entry, looked up): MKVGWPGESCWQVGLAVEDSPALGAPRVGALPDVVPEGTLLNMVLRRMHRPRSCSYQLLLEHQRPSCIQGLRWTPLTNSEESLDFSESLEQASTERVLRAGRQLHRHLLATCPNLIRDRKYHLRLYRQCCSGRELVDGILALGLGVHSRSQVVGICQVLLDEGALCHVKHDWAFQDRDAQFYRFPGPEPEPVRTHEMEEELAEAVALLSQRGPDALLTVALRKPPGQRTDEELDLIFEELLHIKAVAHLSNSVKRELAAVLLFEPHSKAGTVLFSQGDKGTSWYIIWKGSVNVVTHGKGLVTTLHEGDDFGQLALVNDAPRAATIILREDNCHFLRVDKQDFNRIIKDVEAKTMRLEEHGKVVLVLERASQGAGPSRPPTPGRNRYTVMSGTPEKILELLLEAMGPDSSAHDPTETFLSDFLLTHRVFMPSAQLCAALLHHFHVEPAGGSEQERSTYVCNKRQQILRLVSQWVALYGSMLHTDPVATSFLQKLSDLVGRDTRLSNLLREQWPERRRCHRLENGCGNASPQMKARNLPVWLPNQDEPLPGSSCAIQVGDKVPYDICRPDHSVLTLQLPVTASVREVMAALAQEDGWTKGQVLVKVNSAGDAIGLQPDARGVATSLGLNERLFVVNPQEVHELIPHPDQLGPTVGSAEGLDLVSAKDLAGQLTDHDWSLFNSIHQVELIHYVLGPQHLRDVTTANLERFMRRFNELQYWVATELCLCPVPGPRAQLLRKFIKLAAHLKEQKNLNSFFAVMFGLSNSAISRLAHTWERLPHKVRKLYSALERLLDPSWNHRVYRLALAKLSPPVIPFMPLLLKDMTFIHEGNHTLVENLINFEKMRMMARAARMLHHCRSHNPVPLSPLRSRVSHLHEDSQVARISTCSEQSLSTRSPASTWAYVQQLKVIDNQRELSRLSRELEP
smiles,measurement,setting,value
C[C@@H]1CCN=C(N)S1,Potency,[1],inactive
same,Potency,[2],inactive
same,Potency,[3],inactive
same,outcome,[4],inactive
CN[C@@H]1[C@H](O)[C@H](O[C@@H]2[C@H](O)[C@@H](O[C@H]3O[C@H]([C@@H](C)NC)CC[C@H]3N)[C@@H](N)C[C@H]2N)OC[C@]1(C)O,"growth, % of control",[5],107%
same,outcome,[6],inactive [at 9.52 µM]
C#C[C@]1(O)CC[C@H]2[C@H]3CCC4=Cc5oncc5C[C@]4(C)[C@@H]3CC[C@]21C,Potency,[3],7940 nM (active)
same,Potency,[7],inactive
same,outcome,[4],inactive
CNCCCCCCCCSc1nc(C(C)C)ccc1C(=O)c1cccs1,Potency,[8],6.3 nM (active)
O=c1[nH]c2cc(Cl)ccc2c(O)c1-c1cccc(Oc2ccccc2)c1,Potency,[8],6310 nM (active)
COc1cc(COc2cc(N)c(Cl)cc2C(=O)CCC2CCN(CCNS(C)(=O)=O)CC2)cc(OC)c1,Potency,[8],794 nM (active)
CCCCCCCCCCCCCCC[C@@H](O)[C@@H](N)CO,Potency,[8],7940 nM (active)
Cc1cccc([C@@H]2CN(C)CCc3c2cc(O)c(O)c3Cl)c1,Potency,[1],inactive
same,Potency,[3],inactive
same,outcome,[4],inactive
Cc1ccc(S(=O)(=O)/C=C\C#N)cc1,Potency,[8],15.8 nM (active)
Fc1cccc(/C=N\N=C/c2cccc(F)c2)c1,Potency,[1],inactive
same,Potency,[2],3160 nM (active)
same,Potency,[3],inactive
CCCCCCCCCCCCCCCC(=O)O[C@H](CC(=O)O)C[N+](C)(C)C,outcome,[4],inactive
CC1OC(OC2C(CO)OC(OC3C(CO)OC(O)C(O)C3O)C(O)C2O)C(O)C(O)C1NC1C=C(CO)C(O)C(O)C1O (stereo not given),outcome,[9],inactive
same,outcome,[10],inactive
C[C@H](CCC(=O)O)[C@H]1CCC2C3CC[C@@H]4C[C@H](O)CC[C@]4(C)C3CC[C@@]21C (stereo not given in full),"growth, % of control",[5],98.2%
NCCCCCCCCCCNS(=O)(=O)c1cccc2c(Cl)cccc12,Potency,[8],1260 nM (active)
C=C[C@H](N)CCC(=O)O,Potency,[8],inactive
same,outcome,[9],inactive
same,Potency,[2],inactive
same,outcome,[10],inactive
same,Potency,[3],inactive
same,outcome,[4],inactive
N[C@H](CCC(=O)N[C@H](CSN=O)C(=O)NCC(=O)O)C(=O)O,Potency,[1],inactive
same,Potency,[7],inactive
COc1ccccc1N1CCN(C[C@@H](O)COc2cccc3ccccc23)CC1,Potency,[2],inactive
same,Potency,[3],inactive
same,outcome,[4],inactive
same,outcome,[14],inactive
same,outcome,[15],inactive
CCCN(CCC)C[C@@H]1CCCCN1CCNC(=O)N1c2ccccc2C(=O)Nc2cccnc21,Potency,[8],2510 nM (active)
Fc1ccc(C(c2ccc(F)cc2)N2CCN(C/C=C\c3ccccc3)CC2)cc1,Potency,[7],inactive
CCOC(=O)[C@H](N)/C=C(\C)CP(=O)(O)O,Potency,[8],2000 nM (active)
CC(=O)Nc1ccc(OC[C@@H](O)CNC(C)C)cc1,Potency,[8],3160 nM (active)
CO[C@]1(C2=NCCN2)COc2ccccc2O1,Potency,[8],794 nM (active)
same,Potency,[3],inactive
same,Potency,[7],inactive
CC(=O)N[C@@H](C(=O)O)C(C)(C)SN=O,outcome,[9],inactive
same,outcome,[10],inactive
same,Potency,[3],inactive
same,Potency,[7],inactive
